Data reported in the supplement of paper PMC10849652.
About 8,800 targets were measured; listed, in parts, are those with a hit and a random draw of the rest. About 0.5% of all pairs of compound and target were hits. Values without a mark were called inactive.

Assays:
Assay in all cases: log2 fold change, soluble protein after heating vs DMSO (PISA); higher = thermal stabilisation; K562 lysate, 10 uM; active = over 0.2 and 3.5 SD of the protein, either way, in both replicates (recomputed)
[1] = compound: CN1CC[C@H](c2c(O)cc(O)c3c(=O)cc(-c4ccccc4Cl)oc23)[C@H](O)C1 [alvocidib]
In short: (§1)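 Thermal stability, expressed as log-two fold change relative to solvent controls, is given from duplicates. Crude K562 extract in PBS pH 7.4 with 1 mM MgCl2, at 1 mg/mL protein, was treated with 10 μM compound for 30 min and heated in aliquots for 3 min across 48°C-58°C. After pooling, adjustment to 0.5% NP-40 at 4°C and centrifugation at 21,000xg for 90 min, supernatant protein was measured by TMTpro 16plex LC-MS/MS with channel sums equalised.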

[2] = compound: CN1CCc2c(c3ccccc3n2Cc2ccc(C(=O)NO)cc2)C1 [Tubastatin A]
In short: as §1

[3] = compound: CNC(=O)C1=CC=CC=C1NC2=NC(=NC=C2Cl)NC3=C(C=C(C=C3)N4CCOCC4)OC
In short: as §1

[4] = compound: CNC(=O)c1ccc(Nc2ncc(C(F)(F)F)c(NCc3nccnc3N(C)S(C)(=O)=O)n2)cc1 [defactinib]
In short: as §1

[5] = compound: CNc1nc(-c2ccc3c(N)n[nH]c3c2)cc(N2C[C@@H](C(=O)NC3CCCCC3)CC[C@H]2C)n1
In short: as §1

[6] = compound: COC(=O)N[C@@H](C)CNc1nccc(-c2cn(C(C)C)nc2-c2cc(Cl)cc(NS(C)(=O)=O)c2F)n1 [encorafenib]
In short: as §1

[7] = compound: COC(=O)[C@H](CCSC)NC(=O)C1=C(C=C(C=C1)NC[C@H](CS)N)C2=CC=CC=C2
In short: as §1

[8] = compound: COc1cc(Nc2ncc3c(n2)-c2ccc(Cl)cc2C(c2c(F)cccc2OC)=NC3)ccc1C(=O)O [alisertib]
In short: as §1

[9] = compound: COc1cc2nc(-c3cc(F)ccc3O)nc(N[C@@H]3CNC[C@H]3C(C)(C)O)c2cc1OC
In short: as §1

[10] = compound: COc1cc2ncnc(Nc3ccc(F)c(Cl)c3)c2cc1OCCCN1CCOCC1 [gefitinib]
In short: as §1

UniProt P06753, sequence (P06753 whole entry, looked up): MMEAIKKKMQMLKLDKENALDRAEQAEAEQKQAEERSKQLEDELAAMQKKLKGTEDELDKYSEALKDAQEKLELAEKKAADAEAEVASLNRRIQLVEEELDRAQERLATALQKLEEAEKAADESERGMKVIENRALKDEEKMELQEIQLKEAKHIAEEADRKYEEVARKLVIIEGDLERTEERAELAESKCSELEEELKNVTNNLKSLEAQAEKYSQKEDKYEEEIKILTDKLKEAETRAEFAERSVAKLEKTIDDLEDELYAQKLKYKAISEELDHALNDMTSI
UniProt P68371, sequence (P68371 whole entry, looked up): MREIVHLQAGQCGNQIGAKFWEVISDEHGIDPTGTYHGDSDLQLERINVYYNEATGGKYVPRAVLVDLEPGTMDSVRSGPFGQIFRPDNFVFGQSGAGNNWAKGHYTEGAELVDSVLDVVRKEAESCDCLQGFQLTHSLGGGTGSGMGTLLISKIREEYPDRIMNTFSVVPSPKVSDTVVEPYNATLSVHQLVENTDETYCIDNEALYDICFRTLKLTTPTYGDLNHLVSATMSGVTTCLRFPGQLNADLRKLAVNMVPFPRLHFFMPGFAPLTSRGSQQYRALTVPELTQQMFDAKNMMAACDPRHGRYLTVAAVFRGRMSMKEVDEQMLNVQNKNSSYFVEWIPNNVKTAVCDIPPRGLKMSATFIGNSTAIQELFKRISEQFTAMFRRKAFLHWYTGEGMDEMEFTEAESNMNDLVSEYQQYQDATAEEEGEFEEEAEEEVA
UniProt Q9H3M7, sequence (Q9H3M7 whole entry, looked up): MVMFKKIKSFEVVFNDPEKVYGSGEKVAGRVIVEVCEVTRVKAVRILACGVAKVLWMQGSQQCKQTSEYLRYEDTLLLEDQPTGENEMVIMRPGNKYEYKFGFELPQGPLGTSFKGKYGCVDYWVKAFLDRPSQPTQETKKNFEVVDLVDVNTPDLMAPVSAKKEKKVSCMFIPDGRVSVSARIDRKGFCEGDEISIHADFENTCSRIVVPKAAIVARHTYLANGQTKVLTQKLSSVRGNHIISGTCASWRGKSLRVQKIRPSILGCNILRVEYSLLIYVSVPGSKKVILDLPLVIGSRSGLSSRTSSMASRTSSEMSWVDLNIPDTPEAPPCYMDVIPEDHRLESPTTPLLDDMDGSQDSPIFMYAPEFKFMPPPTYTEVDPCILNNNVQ
UniProt P15884, sequence (P15884 whole entry, looked up): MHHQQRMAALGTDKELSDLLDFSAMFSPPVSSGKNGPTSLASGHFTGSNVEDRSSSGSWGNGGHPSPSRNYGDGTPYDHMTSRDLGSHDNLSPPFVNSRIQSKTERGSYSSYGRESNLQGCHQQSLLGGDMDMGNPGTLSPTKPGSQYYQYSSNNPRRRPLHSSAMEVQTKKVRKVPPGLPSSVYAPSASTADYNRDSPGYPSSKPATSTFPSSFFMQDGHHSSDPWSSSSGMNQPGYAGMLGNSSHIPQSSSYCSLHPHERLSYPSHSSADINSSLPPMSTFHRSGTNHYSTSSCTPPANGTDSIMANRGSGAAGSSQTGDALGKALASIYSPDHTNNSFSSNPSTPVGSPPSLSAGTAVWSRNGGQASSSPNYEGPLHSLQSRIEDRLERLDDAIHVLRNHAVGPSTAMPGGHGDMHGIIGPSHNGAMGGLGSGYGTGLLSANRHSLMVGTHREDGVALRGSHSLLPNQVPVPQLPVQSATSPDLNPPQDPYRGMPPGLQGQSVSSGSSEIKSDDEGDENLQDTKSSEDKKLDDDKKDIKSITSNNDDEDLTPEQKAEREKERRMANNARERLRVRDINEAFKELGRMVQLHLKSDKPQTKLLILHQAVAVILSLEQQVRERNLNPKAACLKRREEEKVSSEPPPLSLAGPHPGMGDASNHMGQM
UniProt Q8NBN3, sequence (Q8NBN3 whole entry, looked up): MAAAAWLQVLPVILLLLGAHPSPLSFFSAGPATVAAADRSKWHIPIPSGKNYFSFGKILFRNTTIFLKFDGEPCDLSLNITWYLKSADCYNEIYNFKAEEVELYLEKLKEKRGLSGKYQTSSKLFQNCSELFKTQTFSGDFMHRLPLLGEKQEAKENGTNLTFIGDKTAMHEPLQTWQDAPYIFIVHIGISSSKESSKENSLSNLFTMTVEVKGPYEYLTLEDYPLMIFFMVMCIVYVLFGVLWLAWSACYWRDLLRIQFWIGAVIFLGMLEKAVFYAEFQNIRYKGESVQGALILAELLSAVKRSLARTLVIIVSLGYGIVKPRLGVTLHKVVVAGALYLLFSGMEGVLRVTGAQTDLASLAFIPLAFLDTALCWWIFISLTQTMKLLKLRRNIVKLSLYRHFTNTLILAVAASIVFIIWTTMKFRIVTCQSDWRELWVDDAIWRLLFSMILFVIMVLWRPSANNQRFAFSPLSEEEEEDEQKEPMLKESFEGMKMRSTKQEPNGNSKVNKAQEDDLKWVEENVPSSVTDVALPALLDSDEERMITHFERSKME
UniProt Q04726, sequence (Q04726 whole entry, looked up): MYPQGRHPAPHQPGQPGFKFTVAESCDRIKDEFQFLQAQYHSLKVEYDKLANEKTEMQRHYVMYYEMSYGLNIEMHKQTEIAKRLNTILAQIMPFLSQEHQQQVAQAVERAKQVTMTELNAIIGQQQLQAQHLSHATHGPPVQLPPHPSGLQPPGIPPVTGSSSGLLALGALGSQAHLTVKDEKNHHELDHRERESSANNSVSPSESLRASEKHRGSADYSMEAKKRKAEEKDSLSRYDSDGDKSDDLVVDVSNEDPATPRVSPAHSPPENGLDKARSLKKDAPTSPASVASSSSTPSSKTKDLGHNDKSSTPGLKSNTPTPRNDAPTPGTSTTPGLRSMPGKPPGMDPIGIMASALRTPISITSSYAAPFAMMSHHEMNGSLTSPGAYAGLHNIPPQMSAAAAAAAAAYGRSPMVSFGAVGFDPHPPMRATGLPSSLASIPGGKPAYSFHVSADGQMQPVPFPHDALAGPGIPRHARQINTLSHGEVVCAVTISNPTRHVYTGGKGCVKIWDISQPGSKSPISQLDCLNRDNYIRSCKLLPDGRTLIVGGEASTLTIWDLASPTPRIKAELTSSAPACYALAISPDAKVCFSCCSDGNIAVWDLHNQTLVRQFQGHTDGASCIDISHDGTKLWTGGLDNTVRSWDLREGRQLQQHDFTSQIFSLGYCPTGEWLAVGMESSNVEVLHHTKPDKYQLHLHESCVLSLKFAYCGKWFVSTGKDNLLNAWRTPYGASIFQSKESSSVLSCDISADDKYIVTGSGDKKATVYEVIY
UniProt Q9UGU0, sequence (Q9UGU0 whole entry, looked up): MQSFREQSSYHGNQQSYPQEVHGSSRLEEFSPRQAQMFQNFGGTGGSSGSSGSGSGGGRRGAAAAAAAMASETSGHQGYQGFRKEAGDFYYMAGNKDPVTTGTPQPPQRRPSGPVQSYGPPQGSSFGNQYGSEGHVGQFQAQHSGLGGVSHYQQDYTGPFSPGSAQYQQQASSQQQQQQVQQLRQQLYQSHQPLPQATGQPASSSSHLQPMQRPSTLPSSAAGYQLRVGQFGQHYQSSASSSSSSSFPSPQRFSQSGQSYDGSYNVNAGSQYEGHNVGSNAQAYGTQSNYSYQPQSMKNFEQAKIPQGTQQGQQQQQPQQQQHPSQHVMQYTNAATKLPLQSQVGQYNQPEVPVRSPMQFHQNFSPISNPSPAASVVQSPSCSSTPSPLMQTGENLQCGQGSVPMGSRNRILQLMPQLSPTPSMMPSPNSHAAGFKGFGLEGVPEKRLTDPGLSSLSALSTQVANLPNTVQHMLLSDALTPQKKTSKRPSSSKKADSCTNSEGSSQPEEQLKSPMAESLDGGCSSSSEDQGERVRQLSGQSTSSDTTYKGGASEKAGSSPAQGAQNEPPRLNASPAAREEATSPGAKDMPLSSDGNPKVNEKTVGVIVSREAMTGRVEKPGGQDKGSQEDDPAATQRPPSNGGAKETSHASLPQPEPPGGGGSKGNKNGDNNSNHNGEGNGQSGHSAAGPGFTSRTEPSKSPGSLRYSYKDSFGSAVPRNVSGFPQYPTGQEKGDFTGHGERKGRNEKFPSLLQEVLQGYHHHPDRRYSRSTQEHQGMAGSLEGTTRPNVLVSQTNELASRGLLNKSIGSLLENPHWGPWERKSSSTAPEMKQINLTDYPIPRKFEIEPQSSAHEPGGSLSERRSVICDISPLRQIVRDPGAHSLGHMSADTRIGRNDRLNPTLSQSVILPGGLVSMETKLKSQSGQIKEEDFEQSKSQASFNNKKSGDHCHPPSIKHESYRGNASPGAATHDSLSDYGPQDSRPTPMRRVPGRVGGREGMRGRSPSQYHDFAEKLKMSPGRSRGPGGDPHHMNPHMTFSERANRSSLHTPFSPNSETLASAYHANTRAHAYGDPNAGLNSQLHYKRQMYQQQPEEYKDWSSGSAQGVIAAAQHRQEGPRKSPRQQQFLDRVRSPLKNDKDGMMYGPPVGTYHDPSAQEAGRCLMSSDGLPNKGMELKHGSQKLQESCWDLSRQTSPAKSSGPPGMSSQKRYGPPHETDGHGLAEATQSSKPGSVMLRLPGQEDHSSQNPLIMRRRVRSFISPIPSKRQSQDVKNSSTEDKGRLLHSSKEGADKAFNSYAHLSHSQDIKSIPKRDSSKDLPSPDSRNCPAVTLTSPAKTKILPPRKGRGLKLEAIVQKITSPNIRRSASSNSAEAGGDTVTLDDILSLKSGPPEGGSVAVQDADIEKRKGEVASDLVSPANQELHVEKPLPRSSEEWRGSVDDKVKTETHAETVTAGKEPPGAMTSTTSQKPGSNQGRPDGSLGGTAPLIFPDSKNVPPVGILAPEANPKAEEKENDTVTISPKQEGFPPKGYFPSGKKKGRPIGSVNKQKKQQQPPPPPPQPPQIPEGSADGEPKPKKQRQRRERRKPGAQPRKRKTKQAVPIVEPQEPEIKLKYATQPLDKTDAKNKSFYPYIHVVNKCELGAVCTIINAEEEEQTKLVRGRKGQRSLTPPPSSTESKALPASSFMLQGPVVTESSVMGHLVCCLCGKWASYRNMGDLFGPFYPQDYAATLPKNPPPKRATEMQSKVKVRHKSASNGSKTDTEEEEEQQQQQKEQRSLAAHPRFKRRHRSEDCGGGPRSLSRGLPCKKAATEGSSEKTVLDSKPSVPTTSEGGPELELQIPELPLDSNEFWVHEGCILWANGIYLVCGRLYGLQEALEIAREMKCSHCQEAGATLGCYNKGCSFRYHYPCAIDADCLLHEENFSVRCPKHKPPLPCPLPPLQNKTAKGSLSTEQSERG

Target | log2 fold change [1] | log2 fold change [2] | log2 fold change [3] | log2 fold change [4] | log2 fold change [5] | log2 fold change [6] | log2 fold change [7] | log2 fold change [8] | log2 fold change [9] | log2 fold change [10]
TMEM87A (UniProt Q8NBN3) | -0.076 | -0.013 | -0.012 | -0.006 | -0.017 | 0.022 | -0.045 | -0.02 | 0.015 | 0.022
TFAP4 (UniProt Q01664) | -0.037 | 0.135 | 0.133 | -0.066 |  | 0.156 | -0.108 | -0.106 | -0.097 | -0.096
TXNIP (UniProt Q9H3M7) | 0.017 | -0.021 | 0.037 | 0.042 | 0.046 | 0.011 | 0.067 | -0.015 |  | -0.004
TTLL12 (UniProt V9GY16) | 0.003 | 0.177 | 0.077 | -0.095 |  | -0.174 | 0.146 |  |  | 
TPM3 isoform 3 (UniProt P06753) | -0.202 | -0.049 | 0.028 | 0.074 | -0.137 | -0.014 | -0.039 |  | -0.001 | 
UBR1 (UniProt Q8IWV7) | -0.018 | -0.026 | 0.009 | 0.001 | -0.03 | 0.033 | 0.055 | 0.003 | -0.007 | 0.016
TIAL1 isoform 2 (UniProt Q01085) | -0.005 | 0.05 | -0.015 | 0.006 | -0.005 | 0.009 | -0.053 | 0.027 | 0.013 | 0.041
TUBB4B (UniProt P68371) | 0.032 | -0.017 | 0.024 | 0.018 | -0.039 | -0.03 | 0.067 | 0.019 | -0.013 | -0.028
TJP1 (UniProt G3V1L9) | -0.09 | -0.042 | 0.124 | 0.241 | 0.119 |  |  | -0.079 |  | -0.215
TTL (UniProt Q8NG68) | 0.112 | -0.143 | 0.015 | -0.065 | 0.001 | 0.079 | 0.144 | -0.027 | 0.019 | 0.112
TLE3 isoform 5 (UniProt Q04726) | -0.153 | -0.06 | 0.004 |  | 0.011 | -0.02 | 0.002 | 0 | 0.008 | 0.009
UBN1 (UniProt Q9NPG3) | -0.176 |  |  | -0.044 | -0.076 | 0.059 | 0.088 |  | 0.09 | 
TLE3 (UniProt H0YL70) |  |  |  |  | 0.153 |  |  |  |  | 
TFPI isoform 2 (UniProt P10646) |  |  |  | -0.109 |  |  |  |  |  | 
TRIM3 (UniProt O75382) |  |  | 0.06 | -0.095 |  | 0.034 | 0.041 |  | 0.069 | 
TXNRD2 isoform 3 (UniProt Q9NNW7) |  | 0.072 | 0.194 |  |  |  |  |  |  | 
TUBGCP5 (UniProt Q96RT8) | -0.069 | -0.128 |  | -0.159 | -0.055 | 0.179 | 0.145 | -0.023 | 0.025 | -0.007
TASP1 (UniProt Q9H6P5) |  | 0.087 | -0.119 |  | 0.112 | -0.035 | 0.103 | -0.151 | -0.048 | -0.046
TCF20 (UniProt Q9UGU0) | -0.017 |  | 0.01 |  | 0.615 (active) |  |  |  | 0.167 | 
TCF4 (UniProt P15884) | 0.005 | -0.282 |  |  | -0.009 | 0.17 | -0.099 | 0.078 | 0.212 | 0.06
